From PubChem BioAssay AID1903 (Southern Research Specialized Biocontainment Screening …, 2009)
Values joined by “and” are separate entries in the source; they are usually repeats but may differ in a detail not shown here. Identical values can stand only once. Out of some 310,000 compounds screened, about 1,200 (0.39%) were called active. No rule for the calls is given here. These entries were drawn from the full list. Potency and affinity values are given separately.

What follows are molecules tested against Large T antigen (Simian virus 40) (UniProt P03070) (assay: TAg ATPase/helicase activity blockers – biochemical (AID 1903)). Conditions: SV40 large T antigen ATPase/helicase inhibition assay; at 20 µM; stronger effect = higher value.
Chain of Large T antigen (Simian virus 40) (P03070 whole entry, looked up): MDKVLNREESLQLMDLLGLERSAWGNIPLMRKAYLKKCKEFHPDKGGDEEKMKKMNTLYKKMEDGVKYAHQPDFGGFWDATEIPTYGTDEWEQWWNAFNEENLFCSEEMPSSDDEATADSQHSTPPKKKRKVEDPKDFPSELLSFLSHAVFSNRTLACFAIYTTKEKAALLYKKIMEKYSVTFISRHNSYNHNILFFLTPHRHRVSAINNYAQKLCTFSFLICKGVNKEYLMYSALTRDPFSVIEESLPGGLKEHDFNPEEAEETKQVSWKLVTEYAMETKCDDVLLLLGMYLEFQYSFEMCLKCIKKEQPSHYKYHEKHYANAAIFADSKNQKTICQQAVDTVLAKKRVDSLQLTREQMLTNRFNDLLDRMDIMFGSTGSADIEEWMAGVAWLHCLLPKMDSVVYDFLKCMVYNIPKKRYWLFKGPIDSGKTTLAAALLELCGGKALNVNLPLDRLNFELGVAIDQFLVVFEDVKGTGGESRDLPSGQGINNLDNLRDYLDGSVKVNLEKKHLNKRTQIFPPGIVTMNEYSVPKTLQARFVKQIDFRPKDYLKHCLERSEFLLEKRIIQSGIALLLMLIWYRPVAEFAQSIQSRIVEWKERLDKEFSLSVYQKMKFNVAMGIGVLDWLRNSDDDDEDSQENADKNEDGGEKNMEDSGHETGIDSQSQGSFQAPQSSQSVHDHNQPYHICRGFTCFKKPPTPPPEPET

inhibition, inactive:
Cc1noc(C)c1COC(=O)c1cccnc1SCC(=O)Nc1ccc2c(c1)OCO2 2.06%
Cc1ccccc1Cn1cnc2c(NS(C)(=O)=O)c(C)c(C)cc21 0.14%
NC(N)=N/N=C/c1c(Cl)cccc1Cl 21.2% and 9.2%
Cc1c(Cl)cccc1N=C(N)N=C(N)N 13.8%
COc1ccc(OC)c(N=C2C(=O)Nc3ccccc32)c1 4.71%
Cc1ccsc1/C=N/N=C1\C(=O)Nc2ccccc21 -4.81%
O=C1Nc2ccccc2/C1=N/N=C/c1cccc(O)c1 13.2%
COc1cc(/C=N/N=C(/C(=O)c2ccccc2)c2ccccc2)cc(OC)c1O 15.6%
COc1cc(/C=N/N=C2/NC(=O)C(c3ccccc3)S2)ccc1O (stereo not drawn) 30.9%
COc1ccc(O)c(/C=N/N=C2/C(=O)Nc3ccccc32)c1 12.5%
COC(=O)c1ccc(S(=O)(=O)N2C3CCC2CC(NC(=O)C2CC2)C3)cc1 (stereo not drawn) -2.31%
CCCCN(CCCC)CCCNC(=O)C12CN(Cc3ccccc3)CC1C(c1cccc([N+](=O)[O-])c1)=NO2 (stereo not drawn) 6.72%
Cc1cc(NCc2ccccc2)n2ncc(-c3ccccc3)c2n1 3.96%
CC(=O)OC[C@H]1O[C@@H](O/N=C/C[C@@H]2C=C[C@H](OC(C)=O)[C@@H](COC(C)=O)O2)[C@H](OC(C)=O)[C@@H](OC(C)=O)[C@@H]1OC(C)=O 7.46%
Cc1cc(NC(=O)C(C)SCC(=O)Nc2ccc(SC(F)F)cc2)no1 (stereo not drawn) 15.7%
Cc1ccc(C(=O)Cc2cc3ccccc3oc2=O)c(C)c1 9.25%
O=S(=O)(O)c1cc(O)ccc1O 25.8%
Oc1ccc(-c2nc3ccccc3s2)c(O)c1 21%
O=C(Cc1ccccc1)NCc1cccnc1 5.27%
CC(OC(=O)Cc1n[nH]c(=O)c2ccccc12)C(=O)Nc1cccc([N+](=O)[O-])c1 (stereo not drawn) 8.17%
COC(=O)c1cc(NS(=O)(=O)c2ccc(Cl)c(N3C(=O)c4ccc(C(=O)O)cc4C3=O)c2)cc(C(=O)OC)c1 11.3%
CCN1C(=O)C2(C(C(=O)c3cc4ccccc4o3)=C(O)C(=O)N2CCCN2CCOCC2)c2ccccc21 (stereo not drawn) 16.1%
CCN1C(=O)C2(C(C(=O)c3ccc(C)o3)=C(O)C(=O)N2CCCN(C)C)c2ccccc21 (stereo not drawn) 27.5%
CCC(=O)Nc1ccc(C(=O)NNC(=O)c2cccc(C)c2)cc1 5.14%
COc1cc(/C=C/c2ccc3cccc(O)c3n2)c(Br)cc1O 0.04%
COc1cccc2c1-c1c(O)cccc1C2=O 9.33%
O=C(CSc1nnc(-c2cccnc2)n1-c1ccccc1)Nc1ccc2c(c1)OCO2 18.3%
N#Cc1ccsc1NC(=O)CN1C(=O)NC2(CCCC2)C1=O 13.3%
CCCOc1ccc(N2C(=O)CC(NCC#N)C2=O)cc1 (stereo not drawn) 3.6%
Nc1c(-c2ccc(Cl)cc2)cnn1-c1cc(C(F)(F)F)cc(C(F)(F)F)c1 10.5%
O=C(O)C1CC(c2ccccc2)=Nc2ccccc2S1 (stereo not drawn) 19.3%
Oc1ccccc1C1=Nc2ccccc2N=C(c2cccs2)C1 12.3%
CCn1cc(S(=O)(=O)CC(=O)Nc2cc(C)ccc2C)c2ccccc21 3.58%
CC(=O)c1ccc(OCCCC(=O)NC2CCC(C)CC2)cc1 (stereo not drawn) 23.9%
Cc1cccc(-c2noc(CN(C)C(=O)COc3ccccc3)n2)c1 13.7%
Cc1nn(-c2ccccc2)c(Cl)c1C(=O)Nc1ccc(N2CCOCC2)cc1 9.69%
Cc1nn(-c2ccccc2)c(C)c1C(=O)Nc1ccc(N2CCOCC2)cc1 26.7%
C/C(CC(=O)Nc1ccc2c(c1)OCCO2)=N\NC(=O)c1ccc([N+](=O)[O-])cc1Cl 3.29%
C/C(CC(=O)Nc1ccc(N(C)C)cc1)=N\NC(=O)c1ccc(Cl)cc1 21.9%
C/C(CC(=O)NCc1ccco1)=N\NC(=O)c1ccc(Cl)cc1Cl 5.88%
C/C(CC(=O)Nc1ccc(N(C)C)cc1)=N\NC(=O)c1ccc([N+](=O)[O-])cc1 22.9%
Cc1nnsc1C(=O)N1CCCC(N2CCN(c3cccc(C(F)(F)F)c3)CC2)C1 (stereo not drawn) 12.9%
COCC(=O)Nc1ccc2c(c1)OCC(=O)N2Cc1ccccc1F 20.2%
CC(=O)N1CCN(CC(=O)O)CC1 5.47%
Cn1c(N)c(C(=O)Nc2ccccc2)c(=O)[nH]c1=O 5.18%
Cn1c2ccccc2c2cnn(CC(=O)NCCCN3CCN(c4ccccc4F)CC3)c(=O)c21 9.9%
Cc1c(Cl)cccc1NC(=O)Cn1cc(C(F)(F)F)cc(Cl)c1=O 6.09%
CCCNC(=O)Cn1sc2nc(C)cc(C)c2c1=O 8.82%
COc1ccc(OC)c(CCNC(=O)Cn2nc(C)c3c(C)n(-c4ccccc4)nc3c2=O)c1 2.47%
Cc1ccc(NC(=O)Cn2sc3nc(C)cc(C)c3c2=O)c(Cl)c1 5.12%
O=C(CCNC(=O)Cn1ccc2ccccc2c1=O)NCCCN1CCN(c2ccccc2F)CC1 -2.74%
O=C(c1cc([N+](=O)[O-])ccc1Cl)N1c2ccccc2Sc2ccccc21 3.02%
Cc1cc(C)cc(OCc2nnc(SCC(=O)NC3CC3)n2C)c1 -1.01%
CCOC(=O)N1CCC(N2C(=O)c3ccc(C(=O)NCCOC)cc3C2=O)CC1 5.99%
COc1cccc(NC(=O)Nc2cc(C)ccc2OC)c1 2.17%
CCCc1cc(=O)oc2cc(C)cc(OCC(=O)NCC(O)c3ccccc3)c12 (stereo not drawn) 12.5%
Cc1ccc(N2CC(=O)N(NC(=O)Nc3ccc(Cl)c(Cl)c3)CC2=O)cc1 13.8%
O=C(CCC(=O)N1CCN(Cc2ccccc2)CC1)Nc1nnc(C2CCCCC2)s1 13.1%
CSCCC(NC(N)=O)C(=O)Nc1cccc(S(=O)(=O)N2CCOCC2)c1 (stereo not drawn) 2.59%
O=C(CCCOc1ccc(Br)cc1)NNC(=O)c1ccncc1 26.4%
CCc1ccc(NC(=O)c2cc(-c3ccco3)on2)cc1 6.38%
O=C(CSc1cn(Cc2ccccc2)c2ccccc12)NCc1ccc(F)cc1 6.13%
C=CCn1c(=S)[nH]c2scc(-c3cccs3)c2c1=O 9.96%
C=CCn1c(SCC(=O)NCCCC)nc2scc(-c3ccco3)c2c1=O 32.9%
C=CCn1c(=S)[nH]c2scc(-c3ccc(C)o3)c2c1=O 7.5%
C=CCn1c(SCC(=O)N2CCOCC2)nc2scc(-c3ccco3)c2c1=O 22.1%
COc1cc(/C=C/[N+](=O)[O-])ccc1OC(=O)/C=C/c1ccc(F)cc1 17.2%
CC(C)CCN(CCC(C)C)CC(O)Cn1c2ccccc2c(=O)c2ccccc21 (stereo not drawn) 8.16%
CC(=O)c1cccc(NC(=S)NC(=O)c2ccccc2C)c1 -10%
CC(=O)OCCCCCCCCCCC[N+]1(C)CCCCC1 27.6%
COC(=O)CCCCCCCCCC[N+]1(C)CCCCC1 -2.24%
COc1cc([N+](=O)[O-])ccc1NC(=O)Nc1cnccn1 13.4%
Cc1[nH]n(-c2ccccc2)c(=O)c1C=Nc1ccc2[nH]c(=O)[nH]c2c1 19.5%
CCc1ccc(S(=O)(=O)NCC(O)COc2ccc(OC)cc2)cc1 (stereo not drawn) 1.57%
Nc1ccc(CCS(N)(=O)=O)cc1 2.24%
O=C(Oc1coc(CSc2ncccn2)cc1=O)c1ccccc1[N+](=O)[O-] 18.4%
Cc1ccc2c3c(c(SCC(=O)Nc4nccs4)nc2c1)CCCC3 -1.03%
Cn1c(-c2ccccc2[N+](=O)[O-])[n+](C)c2ccccc21 11.2%
Cc1cc(/C=C2\C(=N)N3N=C(CC(=O)N4CCOCC4)SC3=NC2=O)c(C)n1-c1ccccc1 11.9%
CCOC(=O)C1CC2CC(C1)CN(C(=O)C1CCCCC1)C2 (stereo not drawn) 1.74%
C/C(=N\Nc1ccc([N+](=O)[O-])cc1)c1ccc(O)cc1 23.8%
O=[N+]([O-])c1ccccc1N=Nc1ccc(O)cc1 16.2%
[O-]/C(=C(\C(=S)NCc1ccco1)[n+]1ccccc1)c1ccccc1Br 20.6%
CS(=O)(=O)c1ccc(Cl)c(NC(=O)CCNC(=O)c2ccco2)c1 1.63%
CC(C)c1nnc(NC(=O)CCC(=O)N2CCC(Cc3ccccc3)CC2)s1 16.2%
CC(C)CN1C(=O)c2ccc(C(=O)Nc3ccccn3)cc2C1=O 3.11%
C=CCN1CC(c2nc3ccccc3n2CCOc2ccccc2)CC1=O (stereo not drawn) -0.56%
CN(C)/N=C/c1ccc(N2CCOCC2)cc1 16.2%
CN(CC(=O)Nc1ccc(N2CCOCC2)cc1)CC(=O)Nc1ccc(N2CCOCC2)cc1 21.6%
CN(C)C(CNc1ccc(S(C)(=O)=O)cc1[N+](=O)[O-])Cc1ccccc1 (stereo not drawn) -5.33%
CCOC(=O)/C(C#N)=C/Nc1ccccc1NS(=O)(=O)c1ccc(C)c(C)c1 9.42%
COc1cc2c(cc1NC(=S)Nc1cccc3ccccc13)oc1ccccc12 29.9%
CNC(=S)Nc1cc2oc3ccccc3c2cc1OC 18.4%
